Compounds with a hit are over-represented: about 2.4% of the library has one in this group of screens.
D2 PAM-1 = positive allosteric modulators of human D2 dopamine receptor | 340,000 compounds, 0.34% hits | potentiation, % at 10 µM | AID 485347 | HEK293 T-REx D2, calcium flux, EC20 dopamine potentiation;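 active = potentiation over 3 SD above the plate norm, cut at about 30% in these data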
Target sequence (P14416 whole entry, looked up): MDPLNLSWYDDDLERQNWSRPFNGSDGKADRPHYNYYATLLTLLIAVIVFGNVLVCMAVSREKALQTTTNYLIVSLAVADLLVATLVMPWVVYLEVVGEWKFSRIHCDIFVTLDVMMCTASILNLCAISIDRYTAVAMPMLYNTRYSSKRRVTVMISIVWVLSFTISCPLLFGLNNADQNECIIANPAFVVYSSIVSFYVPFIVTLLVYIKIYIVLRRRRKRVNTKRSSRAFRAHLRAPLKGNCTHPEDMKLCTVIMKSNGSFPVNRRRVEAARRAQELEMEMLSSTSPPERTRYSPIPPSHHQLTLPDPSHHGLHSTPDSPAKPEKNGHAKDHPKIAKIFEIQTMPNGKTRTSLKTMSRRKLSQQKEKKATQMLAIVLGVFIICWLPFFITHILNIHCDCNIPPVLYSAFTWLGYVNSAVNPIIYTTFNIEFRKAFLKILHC
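Using a no-wash calcium dye in inducible, force-coupled HEK293 Trex cells expressing D2, we tracked fluorescence each second for 180 s after compound, then for 180 s after EC20 dopamine to detect augmented signalling.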
D2 antag = antagonizes the human D2 dopamine receptor. P14416. HEK293 TREx D2 cells, calcium flux, dopamine EC80. inhibition, % at 10 µM. 340,000 compounds, 2% hits. AID 485344; in the data active = inhibition above about 30%; inactive = below that, where a call was filed
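HEK293 T-REx D2 cells, tet-induced, calcium dye no-wash. Cpd pintool add, 180 s kinetic, then EC80 DA, 180 s kinetic. Ca flux read.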
D2 ag-1 = activates the human D2 dopamine receptor | P14416 | HEK293 T-REx D2 cells, calcium flux agonist mode | activation, % at 2 µM | 340,000 compounds, 0.53% hits;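 active = activation over 3 SD above normal in the single-dose calcium agonist read, cut at about 30% in these data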
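In this primary screen, compounds producing a positive calcium signal within 180 s of addition to tetracycline-induced, force-coupled HEK293 Trex D2 cells are flagged; cells are dye-loaded with a no-wash calcium kit beforehand.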
D2 ag-2 = activates the human D2 dopamine receptor; P14416; DiscoveRx PathHunter D2 beta-arrestin, luminescence, 90 min; 100% = 57 uM dopamine signal; activation, % (test concentration not listed); 360,000 compounds, 0.084% hits; AID 624465; in the data active = activation above about 40%; inconclusive = between about 15% and that limit
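Agonist mode: compounds alone added to overnight-plated D2 PathHunter cells for 90 min at 37 C, with 57 uM final dopamine (EC100) defining full response. Beta-arrestin recruitment detected by chemiluminescent reagent, read after 1 h at ambient temperature.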
D2 PAM-2 = potentiates the human D2 dopamine receptor allosterically. P14416. DiscoveRx D2 beta-arrestin cells, luminescence, 90 min; 100% = 57 uM dopamine signal. potentiation, % (concentration not given with the values). 360,000 compounds, 0.23% hits; in the data active = potentiation above about 50%; inconclusive = mostly about 30% to 49%
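PathHunter beta-arrestin assay in DiscoveRx D2 cells. Compounds were added with an EC20 of dopamine (50 nM final) for 90 min at 37 deg C. Luminescence was read 1 h after detection reagent, with 57 uM dopamine as the EC100 control.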
A number is an active result; n = inactive; u = inconclusive; x = no result given.

SMILES | D2 PAM-1 | D2 antag | D2 ag-1 | D2 ag-2 | D2 PAM-2
CCCn1c(SCC(=O)N2c3ccccc3CC2C)nnc1-c1ccco1 (stereo unspecified) | 43.4 | n | n | n | n
O=C(c1ccccc1)c1ccc(O)cc1O | n | n | n | n | n
CCC(Cc1ccccc1)NS(=O)(=O)c1ccc2c(c1)NC(=O)C(C)S2 (stereo unspecified) | n | n | n | n | n
CC(=O)Oc1ccc(Cn2c(C)c(C(=O)NCc3ccccc3C(F)(F)F)sc2=O)cc1 | x | x | x | n | n
Cc1ccc(C)c(OCCC(=O)NNC(=O)c2ccccc2)c1 | n | n | n | n | n
CC(C)n1nnnc1SCC(=O)N1N=C(c2cccs2)CC1c1cccs1 (stereo unspecified) | n | 39 | n | n | n
COCCn1c(C)cc(/C=C2/SC(=O)N(CC(=O)N3CCCC3)C2=O)c1C | n | 34 | n | n | n
COc1cc(OC)c(NC(=O)Cn2c(SCc3ccccc3F)nc3cccnc32)cc1Cl | n | x | n | x | x
CCCS(=O)(=O)N1CCC(C(=O)NCCCN2CCC(Cc3ccccc3)CC2)CC1 | n | 33 | n | n | n
N#Cc1c(NC(=O)CSc2nc(-c3ccco3)cc(C(F)(F)F)n2)sc2c1CCCC2 | 44.4 | n | n | n | n
COc1ccc(NC(=O)COC(=O)c2cc(OC)c(OC)cc2NC(=O)c2ccco2)cc1OC | n | 58 | n | n | n
O=C(CCc1ccc(Oc2cc([N+](=O)[O-])cc([N+](=O)[O-])c2)cc1)Nc1cccc(Cl)c1 | n | n | n | u | 64.0
CCCCSCCCNC(=O)c1ccc2c(c1)N(CC)C(=O)c1ccccc1S2=O (stereo unspecified) | n | 30 | n | n | n
O=C(CCCCCn1c(=O)[nH]c2ccccc2c1=O)N1CCN(Cc2ccc3c(c2)OCO3)CC1 | n | n | 35 | n | n
COc1ccc(OC)c(S(=O)(=O)N2CCN(CC(O)COc3ccccc3)CC2)c1 (stereo unspecified) | n | 47.9 | n | n | n
Cc1ccc(NC(=O)C(=O)NCC(c2cccnc2)N2CCN(Cc3ccccc3)CC2)cc1Cl (stereo unspecified) | n | x | n | x | x
O=C(O)c1cccc(CN2C(=O)c3ccccc3C2=O)c1 | n | n | n | n | n
COc1ccc(S(=O)(=O)N2CCOC23CCN(C(=O)c2ccccc2Br)CC3)cc1 | 71 | n | n | n | n
Cc1ccc([N+](=O)[O-])c(C(=O)N/N=C/c2cccnc2)c1 | n | n | n | n | n
CC(=O)Nc1ccc(NC(=O)c2ccc([N+](=O)[O-])cc2Cl)cc1 | n | n | n | n | n
Cc1c(/C(Cc2ccccc2)=N/O)c2ccccc2n1C | n | 36.9 | n | n | n
Cc1ccc(NC(=O)Cn2nc(-c3ccccc3)nc(Cc3ccccc3)c2=O)cc1 | n | x | n | x | x
O=C(COc1ccc2c(c1)OCO2)Nc1ccc2c(c1)oc1ccccc12 | n | 37 | n | n | n
CN(CCNC(=O)C1CCC(=O)N(Cc2cccc(F)c2)C1)CCc1ccccc1 (stereo unspecified) | n | n | n | n | n
CC(Oc1ccccc1F)C(=O)NCC1(N2CCOCC2)CCCCC1 (stereo unspecified) | n | x | n | x | x
SMILES | D2 PAM-1 | D2 antag | D2 ag-1 | D2 ag-2 | D2 PAM-2
COC(=O)CNC(c1ccccc1)c1cc(Br)ccc1NC(=O)c1ccccc1 (stereo unspecified) | n | x | n | x | x
Cc1cc(=O)n(CCCO)c(O)c1C#N | n | n | n | n | u
CCCNC(=S)NC1CC2CCC(C1)N2Cc1ccccc1 (stereo unspecified) | n | 67 | n | n | n
Cc1cccc(CN2CCN(c3nc4nonc4nc3NC3CC3)CC2)c1 | n | n | n | n | n
CC(C(=O)Nc1cc(Cl)cc(Cl)c1)N1CCCC1 (stereo unspecified) | n | 89 | n | n | n
O=C(COc1ccc(Cl)cc1)Nc1ccc2nc(SCC(=O)N3CCOCC3)sc2c1 | n | x | n | x | x
COc1ccc(OCC(=O)Nc2ccc3c(c2)nc(CN2CCN(C(C)=O)CC2)n3C)cc1 | n | n | n | n | n
O=C1CSC(=S)N1N=Cc1ccc(Cl)s1 | x | x | x | n | n
CCC(CNc1cc(OC)cc2cccnc12)NC1CCCCC1 (stereo unspecified) | n | 47 | n | n | n
CN(C)c1ccc(/C=C/C(=O)c2cccnc2)cc1 | n | n | 59 | n | n
Cn1c(=O)c2sccc2n(CC(=O)NCCC2=CCCCC2)c1=O | n | n | n | n | n
Brc1cc2c(cc1C1Nc3ccccc3C3C=CCC31)OCO2 (stereo unspecified) | n | n | n | n | n
COC(=O)c1ccc(NC(=O)CSCc2ccccc2C)cc1 | n | 34.6 | n | n | n
Cc1cc(S(=O)(=O)Nc2ccc3c(c2)n(C)c(=O)n3C)ccc1F | 106 | n | n | n | n
Cc1cc(C)c(OCCCCN(C)Cc2ccccc2)c(C)c1 | n | 33 | n | n | n
O=C(COC(=O)c1ccc(F)c(S(=O)(=O)N2CCOCC2)c1)c1ccc(Cl)cc1 | n | n | n | n | n
CCOCc1nnc(NC(=O)c2ccc(OC)cc2)s1 | n | 33 | n | n | n
O=C(Cc1ccccc1)N/N=C/c1ccccc1Cl | n | 31 | n | n | n
COc1ccccc1N1CCN(c2ccc(=O)n(CC(=O)Nc3cc(F)ccc3C)n2)CC1 | n | x | n | x | x
COCC#Cc1ccc2c(c1)O[C@@H](CN(C)S(=O)(=O)c1cccc(F)c1)[C@@H](C)CN([C@H](C)CO)S2(=O)=O | x | x | x | n | n
CCCOC(=O)Nc1nnc(CCC)s1 | n | 44 | n | n | n
O=C(COc1ccccc1F)NC1CCN(Cc2ccccc2)CC1 | n | 48 | n | n | n
N/C(Cc1ccc([N+](=O)[O-])cc1)=N\OC(=O)Cc1ccc(Cl)cc1 | n | n | n | n | n
CCn1c(SCC(=O)Nc2ccc(C(C)=O)cc2)nc2ccccc21 | n | n | n | n | n
COC(=O)c1ccc(NC(=O)C(=O)NCCc2csc3nc(-c4ccccc4F)nn23)cc1 | n | x | n | x | x
SMILES | D2 PAM-1 | D2 antag | D2 ag-1 | D2 ag-2 | D2 PAM-2
Cc1ccc(NC(=O)CN2C(=O)NC3(CCCC3)C2=O)c(Cl)c1 | n | n | n | n | n
COC(=O)c1ccc(C2C(Oc3ccccc3)C(=O)N2CCc2ccc(F)cc2)cc1 (stereo unspecified) | n | 36.3 | n | n | n
O=S(=O)(c1ccc(Cl)cc1)N1CCN(c2ncccn2)CC1 | n | n | n | n | n
COC(=O)Nc1nc2c(C)cccc2s1 | n | 38 | n | n | n
O=C(Cc1cn2ccsc2n1)OCc1ccccc1 | n | 32.0 | n | n | n
C/C(=N\Nc1nccnc1Cl)c1ccc(Br)cc1 | n | n | n | n | n

High-throughput results (PubChem)
